Among all 290,000 compounds or so, about 3,000 (1%) were called active. The entries come from a sample that favours actives as a whole. Values without a mark were called inactive. No stated cut-off is given here; in the data, active means inhibition mostly above about 36% (no sharp cut-off); inactive means mostly below about 34%.
Assay: NOD1 signaling inhibitors, primary screen, cell-based, luminescence, uHTS (AID 1578);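 further: HEK-293T reporter cells stimulated with the NOD1 agonist gamma-tri-DAP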
Conditions: NOD1-driven NF-kB luciferase reporter cells, at 4 µM, hits give high values
In the case of `C=CCOc1c(CNc2ccc(C(=O)O)cc2)cccc1OC`, the inhibition is reported as -2.4%. In the case of `Clc1nc(Oc2ccccc2)nc(-c2cn(-c3ccccc3)c3ccccc23)n1`, the inhibition is reported as -9.4%. With `CCCN1C(=O)/C(=C/c2c(N3CCNC(=O)C3CC(=O)OC)nc3c(C)cccn3c2=O)SC1=S` (stereo not given) the inhibition was 6.9%. `O=C(c1cc(-c2ccc(Cl)cc2)n[nH]1)N1CCN(C(=O)c2ccco2)CC1` gave an inhibition of 13.4%. For `N#C/C(=C\c1ccc2c(c1)OCCO2)C(=O)Nc1ccc(C(=O)O)cc1`, the inhibition was 1.3%. `CCCc1nnc(NC(=O)CCC(=O)N2CCN(Cc3cc(F)ccc3OC)CC2)s1` showed an inhibition of -10.4%. In the case of `Cc1nn(C)cc1CN(C)Cc1c(C(=O)N(C)Cc2ccccc2)nc2ccccn12`, the inhibition is reported as -20.3%. In the case of `COc1cc(SC)ccc1C(=O)Nc1ncc(C)s1`, the inhibition is reported as 82.7% (active). `CC(=O)Nc1cccc(NC(=O)c2ccc([N+](=O)[O-])cc2Cl)c1` showed an inhibition of -5.3%. For `CC(c1ccccc1)N1CCn2c(nc3cc(NC(=O)c4cccs4)ccc32)C1` (stereo not given), the inhibition was 0.3%. Compound `O=C(CSCc1ccccc1)Nc1ccc(F)cc1F` has an inhibition of 7.2%. `CCOC(=O)c1nn(-c2ccc3c(c2)CCN3C(C)=O)cc1O` gave an inhibition of -27.8%. For `O=C1C(C=Nc2ccccc2O)=C(O)c2ccccc21`, the inhibition was -64.5%. With `CCN(CC)S(=O)(=O)c1ccc(F)cc1` the inhibition was 71.7% (active). With `O=c1c2c(nc3cc(-c4ccc(F)cc4)[nH]n13)CCC2` the inhibition was 62.6% (active). With `NC1=NC(=O)/C(=C\c2cccnc2)S1` the inhibition was 53.6% (active). With `N#C/C(=C(/O)COC(=O)CCCNC(=O)c1ccc(Cl)cc1)c1nc2ccccc2[nH]1` the inhibition was 86.4% (active). For `O=[N+]([O-])c1ccccc1/C=N/Nc1nnc(-c2ccccc2)c(-c2ccccc2)n1`, the inhibition was -36.7%. `CCC(c1nnnn1C(C)C)N1CCN(C2CCCC2)CC1` (stereo not given) gave an inhibition of -14%. Work on `O=C1Nc2cc(Cl)c(Cl)cc2N(O)N1c1ccc(Cl)cc1` yielded an inhibition of 11.5%. `Cc1nnc(SCC(=O)NC(=O)Nc2ccc3c(c2)OCCO3)s1` gave an inhibition of -25.8%. With `COCCn1c(C)cc(C(=O)CSc2nnc(C)s2)c1C` the inhibition was 77.8% (active). In the case of `Cc1ccc2occ(/C=N/NC(=O)c3ccccc3O)c(=O)c2c1`, the inhibition is reported as -14.7%. Compound `O=C(c1ccccc1)c1c[nH]c2ccccc12` has an inhibition of -14.2%. `O=C(NCC1CCCO1)c1cc2ccccc2nc1Cl` (stereo not given) gave an inhibition of -20.2%. In the case of `COc1cccc(/C=N/Nc2ccc([N+](=O)[O-])cc2)c1O`, the inhibition is reported as -2.8%. For `C/C(=N\NC(=S)NCc1ccccc1)c1ccc2ccccc2c1OC(F)F`, the inhibition was 48.2% (active). `O=C(O)CSc1nnc(-c2ccc3c(c2)OCO3)o1` gave an inhibition of 4.3%. Work on `CCOC(=O)c1[nH]n(-c2ccc(Cl)cc2)c(=O)c1C` yielded an inhibition of -33.9%. `c1ccc(C(c2nnnn2C2CCCC2)N2CCN(c3nc4ccccc4s3)CC2)cc1` (stereo not given) showed an inhibition of 8.2%. With `C[C@H](NC(=O)[C@@H]1Cc2ccccc2CN1)C(=O)NC1CCCC1` the inhibition was -25.1%. For `CC1(C)CC(N2CCCC2)=CC(=[N+]2CCCCC2)C1`, the inhibition was -30.9%. For `Cc1ccccc1-n1c(=O)cc(N2CCN(Cc3ccccc3)CC2)[nH]c1=O`, the inhibition was -4.3%. In the case of `Clc1cccc(CN2CCc3c([nH]c4ccccc34)C2)c1`, the inhibition is reported as 73.3% (active). With `O=C(NNC(=O)c1ccccc1OCc1ccccc1Cl)c1csc(N2CCOCC2)n1` the inhibition was 96.3% (active). `COC(=O)c1cccc(NC(=O)Cn2nnc3ccccc32)c1` gave an inhibition of -17.8%. Compound `O=C(CSc1nc2c(cnn2-c2ccc(F)cc2)c(=O)[nH]1)N1CCCc2ccccc21` has an inhibition of 4.3%. With `CC1CCc2nc(/C(C#N)=C/c3cccnc3)sc2C1` (stereo not given) the inhibition was -52.3%. With `Nc1cc(-c2ccc(Br)cc2)nc2cc(-c3ccccc3)nn12` the inhibition was -10.5%. Compound `Cc1ccc(S(=O)(=O)NC(C)C(=O)Nc2ccc3c(c2)OCO3)cc1` (stereo not given) has an inhibition of -7.4%. `CCCCNC(=S)Nc1ccccc1Cc1ccccc1` gave an inhibition of -3.1%. Compound `CCc1nc2sc3c(c2c(=O)n1CCO)CCC3` has an inhibition of -18.6%. Compound `COc1ccccc1C(=O)Nc1cccnc1` has an inhibition of -35.2%. In the case of `C#CC(=O)N(c1cccc(OC)c1)C(C(=O)NC1CCCC1)c1cccs1` (stereo not given), the inhibition is reported as 22.1%. With `CCn1c(=O)cc(OCC(=O)NCc2cccs2)c2ccccc21` the inhibition was -18.7%. In the case of `Cc1ccc(C(=O)c2ccc([N+](=O)[O-])cc2)c(C)c1`, the inhibition is reported as -4.2%. Compound `Cc1ccc(C(=O)NCc2ccc(F)cc2)cc1NC1=NC2CS(=O)(=O)CC2S1` (stereo not given) has an inhibition of -41.2%. `Cc1c(NC(=S)NC(=O)CC(C)C)c(=O)n(-c2ccccc2)n1C` gave an inhibition of -31.4%. `COC(=O)CSC1=C(C#N)C(=O)NC(c2ccccc2)S1` (stereo not given) gave an inhibition of 38.8%. With `Cn1cc2ccc([N+](=O)[O-])cc2n1` the inhibition was -6.5%. For `Cc1nnc(NC(=O)c2nc(S(=O)(=O)Cc3ccccc3C)ncc2Cl)s1`, the inhibition was 41.7%. In the case of `Cc1cc(/C=C2\SC(=Nc3ccc(F)cc3)NC2=O)c(C)n1-c1ccc(S(N)(=O)=O)cc1`, the inhibition is reported as -10.7%. With `CCCn1cccc(C(=O)Nc2ccc(OC)cc2)c1=O` the inhibition was -3.2%. With `COc1cc(CN2CCNC(=O)C2CC(=O)N(C)CCCN2CCOCC2)cc(OC)c1` (stereo not given) the inhibition was -24.5%. Work on `Oc1ccccc1CNc1ccc2c(c1)OCCO2` yielded an inhibition of -47.1%. In the case of `CCNC(=O)NC(=O)C(C)OC(=O)c1oc2ccc(OC)cc2c1C` (stereo not given), the inhibition is reported as 25.1%. In the case of `COC1=C(OC)C(=O)C(CCCCCCCCCCO)=C(C)C1=O`, the inhibition is reported as 87.7% (active). In the case of `COc1ccc(CCNC(=O)CSc2nc3ccccc3o2)cc1`, the inhibition is reported as -19.1%. `Cc1sc2ncnc(NCc3ccco3)c2c1C` showed an inhibition of -21.2%. Compound `COc1ccc2cc3c(N)nn(C(=O)Cc4ccc(Cl)cc4)c3nc2c1` has an inhibition of 14.9%.

Source: PubChem BioAssay AID1578 (Sanford-Burnham Center for Chemical Genomics, 2009)
